Source: PubChem BioAssay AID1159580 (chemical genetic matrix, 2015)
The campaign covered roughly 5,500 compounds. About 2,000 (36%) were called active. Not shown: some 18% with an inconclusive outcome. Rule as the data show it: active = normalized growth mostly below about 0.91 (no sharp cut-off); inconclusive = no clear call, values can overlap the other calls; inactive = mostly above about 0.92. Some of the results follow.

Experiment: chemical genetic growth profiling, strain panel (AID 1159580);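 also: tested at 20 µM; growth read once vehicle control cultures reached saturation at 30 °C; 1 = growth at the plate median or of vehicle wells; lower values mean less growth of the strain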
Conditions: growth OD

Measured: normalized growth

CN(C)CC/C=C1\c2ccccc2Sc2ccc(Cl)cc21
inactive: S. cerevisiae deletion strains, locus YJR043C, strain POL32, hits give low values 1.03 | S. cerevisiae deletion strains, locus YJR075W, strain HOC1, hits give low values 0.884 | S. cerevisiae deletion strains, locus YKL009W, strain mrt4, hits give low values 0.989 | S. cerevisiae deletion strains, locus YKL068W, hits give low values 1.01 | S. cerevisiae deletion strains, locus YKL085W, strain MDH1 (second series), hits give low values 1.03 | S. cerevisiae deletion strains, locus YKL085W, strain MDH1, hits give low values 1.03 | S. cerevisiae deletion strains, locus YKL190W, strain CNB1, hits give low values 0.982 | S. cerevisiae deletion strains, locus YKR026C, strain gcn3, hits give low values 0.992 | S. cerevisiae deletion strains, locus YKR091W, strain srl3, hits give low values 0.987 | S. cerevisiae deletion strains, locus YLL001W, strain dnm1, hits give low values 0.904 | S. cerevisiae deletion strains, locus YLL026W, hits give low values 0.981 | S. cerevisiae deletion strains, locus YLL041C, strain sdh2, hits give low values 0.993 | S. cerevisiae deletion strains, locus YLR058C, strain SHM2, hits give low values 0.933 | S. cerevisiae deletion strains, locus YLR102C, strain apc9, hits give low values 1.02 | S. cerevisiae deletion strains, locus YLR113W, strain HOG1, hits give low values 0.915 | S. cerevisiae deletion strains, locus YLR221C, strain rsa3, hits give low values 0.947 | S. cerevisiae deletion strains, locus YLR262C, strain YPT6 (second series), hits give low values 1.1 | S. cerevisiae deletion strains, locus YLR268W, strain sec22, hits give low values 1.01 | S. cerevisiae deletion strains, locus YLR320W, strain mms22, hits give low values 0.951 | S. cerevisiae deletion strains, locus YLR330W, strain CHS5, hits give low values 0.999 | S. cerevisiae deletion strains, locus YLR357W, strain rsc2, hits give low values 0.935 | S. cerevisiae deletion strains, locus YLR371W, strain rom2, hits give low values 1.01 | S. cerevisiae deletion strains, locus YLR384C, strain iki3, hits give low values 0.987 | S. cerevisiae deletion strains, locus YML016C, strain PPZ1, hits give low values 0.994 | S. cerevisiae deletion strains, locus YML032C, strain rad52, hits give low values 0.947 | S. cerevisiae deletion strains, locus YML120C, strain ndi1, hits give low values 0.998 | S. cerevisiae deletion strains, locus YML124C, strain tub3, hits give low values 1.02 | S. cerevisiae deletion strains, locus YMR078C, strain ctf18, hits give low values 1.02 | S. cerevisiae deletion strains, locus YMR125W, strain sto1, hits give low values 0.923 | S. cerevisiae deletion strains, locus YMR129W, hits give low values 1 | S. cerevisiae deletion strains, locus YMR205C, strain PFK2, hits give low values 0.921 | S. cerevisiae deletion strains, locus YMR223W, strain ubp8, hits give low values 0.935 | S. cerevisiae deletion strains, locus YMR307W, strain GAS1, hits give low values 0.903 | S. cerevisiae deletion strains, locus YNL067W, strain RPL9B, hits give low values 0.929 | S. cerevisiae deletion strains, locus YNL071W, strain lat1, hits give low values 0.934 | S. cerevisiae deletion strains, locus YNL183C, strain NPR1, hits give low values 0.872 | S. cerevisiae deletion strains, locus YNL233W, strain BNI4, hits give low values 0.891 | S. cerevisiae deletion strains, locus YNL248C, strain rpa49, hits give low values 0.917 | S. cerevisiae deletion strains, locus YNL250W, strain rad50, hits give low values 1.03 | S. cerevisiae deletion strains, locus YNL271C, strain bni1, hits give low values 1.01 | S. cerevisiae deletion strains, locus YNL298W, strain CLA4, hits give low values 1 | S. cerevisiae deletion strains, locus YNL307C, strain MCK1, hits give low values 0.999 | S. cerevisiae deletion strains, locus YNL322C, strain KRE1 (second series), hits give low values 1.03 | S. cerevisiae deletion strains, locus YNR049C, strain mso1, hits give low values 0.996 | S. cerevisiae deletion strains, locus YNR052C, strain pop2, hits give low values 0.964 | S. cerevisiae deletion strains, locus YOL012C, strain htz1 1.87 | S. cerevisiae deletion strains, locus YOL147C, strain pex11, hits give low values 1.02 | S. cerevisiae deletion strains, locus YOR001W, strain rrp6, hits give low values 0.935 | S. cerevisiae deletion strains, locus YOR061W, strain CKA2, hits give low values 0.941 | S. cerevisiae deletion strains, locus YOR069W, strain VPS5, hits give low values 1 | S. cerevisiae deletion strains, locus YOR080W, strain dia2, hits give low values 0.975 | S. cerevisiae deletion strains, locus YOR136W, strain idh2, hits give low values 1.02 | S. cerevisiae deletion strains, locus YOR144C, strain elg1, hits give low values 1.01 | S. cerevisiae deletion strains, locus YOR184W, strain ser1, hits give low values 1.06 | S. cerevisiae deletion strains, locus YOR231W, strain MKK1, hits give low values 0.869 | S. cerevisiae deletion strains, locus YOR265W, strain rbl2, hits give low values 0.974 | S. cerevisiae deletion strains, locus YOR316C, strain cot1, hits give low values 1.02 | S. cerevisiae deletion strains, locus YPL240C, strain hsp82, hits give low values 0.981 | S. cerevisiae deletion strains, locus YPL241C, strain CIN2, hits give low values 1.01 | S. cerevisiae deletion strains, locus YPL256C, strain CLN2, hits give low values 0.95 | S. cerevisiae deletion strains, locus YPR119W, strain clb2, hits give low values 1.03 | S. cerevisiae deletion strains, locus YPR141C, strain kar3, hits give low values 1.02 | S. cerevisiae deletion strains, locus YPR167C, strain met16, hits give low values 1.01 | S. cerevisiae deletion strains, strain wtn01, hits give low values 0.937 | S. cerevisiae strains, strain wild type, hits give low values 0.956
active: S. cerevisiae deletion strains, locus YJR066W, strain TOR1, hits give low values 0.815 | S. cerevisiae deletion strains, locus YKL160W, strain elf1, hits give low values 0.867 | S. cerevisiae deletion strains, locus YLR027C, strain aat2, hits give low values 0.881 | S. cerevisiae deletion strains, locus YLR039C, strain RIC1, hits give low values 1.5 [resistant] | S. cerevisiae deletion strains, locus YLR258W, strain gsy2, hits give low values 0.894 | S. cerevisiae deletion strains, locus YLR262C, strain YPT6, hits give low values 1.62 [resistant] | S. cerevisiae deletion strains, locus YLR342W, strain FKS1 (second series), hits give low values 0.667 | S. cerevisiae deletion strains, locus YLR342W, strain FKS1, hits give low values 0.724 | S. cerevisiae deletion strains, locus YLR370C, strain arc18, hits give low values 0.749 | S. cerevisiae deletion strains, locus YLR418C, strain cdc73, hits give low values 0.661 | S. cerevisiae deletion strains, locus YMR058W, strain fet3, hits give low values 0.775 | S. cerevisiae deletion strains, locus YMR231W, strain pep5, hits give low values 0.0779 | S. cerevisiae deletion strains, locus YNL209W, strain ssb2, hits give low values 0.665 | S. cerevisiae deletion strains, locus YOL006C, strain TOP1, hits give low values 0.42 | S. cerevisiae deletion strains, locus YOR070C, strain gyp1, hits give low values 0.804 | S. cerevisiae deletion strains, locus YOR083W, strain WHI5, hits give low values 0.735 | S. cerevisiae deletion strains, locus YOR106W, strain vam3, hits give low values 0.393 | S. cerevisiae deletion strains, locus YOR270C, strain vph1, hits give low values 0.41 | S. cerevisiae deletion strains, locus YOR290C, strain snf2, hits give low values 0.818 | S. cerevisiae deletion strains, locus YPL051W, strain arl3, hits give low values 0.76 | S. cerevisiae deletion strains, locus YPL078C, strain atp4, hits give low values 0.835 | S. cerevisiae deletion strains, locus YPL106C, strain sse1, hits give low values 0.802 | S. cerevisiae deletion strains, locus YPR163C, strain tif3, hits give low values 0.827
